# Results from PubChem BioAssay (NCATS).
# Results filed as inconclusive are left out. Entries that show only a call come without a potency. Calls of active or inactive are those of the source. Unless noted, the call rests on the fitted dose curve; in most records, active means well fitted curve in the direction sought with a large enough effect; inconclusive means small, poorly fitted or top-dose-only effect, or another doubt; inactive means no such curve, though single readings can be large; an effect the other way counts as inactive or inconclusive.
# Experiments:
# [1] = Primary qHTS for inhibitors of nuclear receptor binding SET domain protein 2 (NSD2) in an RCH-ACV wild type WT cells (2C) (AID 1645877); settings: RCH-ACV (leukaemia line) NSD2 WT (2C) viability, CellTiter-Glo, 72 h; series mostly up to 44.9 µM; further: nearly all actives have a fitted effect of over 70% in size; further: potency means the concentration at half of the fitted maximal effect
# [2] = biological target: Glutathione peroxidase 1 (Homo sapiens) (UniProt P07203); assay: Primary qHTS Assay for Inhibitors of Recombinant Selenoprotein Glutathione Peroxidase 1 (GPX1) (AID 1845191); settings: recombinant GPX1, GR-coupled NADPH fluorescence, 15 min; series mostly up to 48.8 µM; further: nearly all actives have a fitted effect of over 65% in size
# Summary of the method: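 NADPH consumption tracked by fluorescence at 340/450 nm between t=0 and t=15 min, room temperature. Final mix: 10 nM GPX1, 100 nM glutathione reductase, 1 mM GSH, 0.5 mM NADPH, 0.5 mM cumene hydroperoxide, 0.01% BSA; 30 min compound–enzyme preincubation.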
# [3] = biological target: Phospholipid hydroperoxide glutathione peroxidase GPX4 (Homo sapiens) (UniProt P36969); assay: Primary qHTS Assay for Inhibitors of Recombinant Selenoprotein Glutathione Peroxidase 4 (GPX4) (AID 1845192); settings: recombinant GPX4, GR-coupled NADPH fluorescence, 15 min; series mostly up to 50 µM; further: nearly all actives have a fitted effect of over 65% in size
# Summary of the method: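 NADPH consumption followed by fluorescence at 340/450 nm, t=0 and after 15 min at room temperature. Reaction started with cumene hydroperoxide (0.5 mM final) after 30 min compound–GPX4 preincubation; final 200 nM GPX4, 100 nM GR, 1 mM GSH, 0.5 mM NADPH.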
# [4] = biological target: Catechol O-methyltransferase (Homo sapiens) (UniProt P21964); assay: Confirmatory Screen for Target Class Profiling of Small Molecule Inhibitors of Methyltransferases (AID 1745852; calls by dose curve); settings: MTase-Glo luminescence, SAH detection, recombinant enzyme; measured here: COMT max response; stronger effect = lower value
# [5] = biological target: Guanidinoacetate N-methyltransferase (Homo sapiens) (UniProt Q14353); assay: as above; settings: MTase-Glo luminescence, SAH detection, recombinant enzyme; activity change, negative = inhibition: at 57.3 µM (top of the series) unless noted
# [6] = biological target: Nicotinamide N-methyltransferase (Homo sapiens) (UniProt P40261); assay: as above; settings: MTase-Glo luminescence, SAH detection, recombinant enzyme; measured here: NNMT max response; stronger effect = lower value
# [7] = biological target: Phenylethanolamine N-methyltransferase (Homo sapiens) (UniProt P11086); assay: as above; settings: MTase-Glo luminescence, SAH detection, recombinant enzyme; measured here: PNMT max response; stronger effect = lower value
# [8] = biological target: Metallo-beta-lactamase type 2 (Klebsiella pneumoniae) (UniProt C7C422); assay: qHTS to identify inhibitors of the New Delhi Metallo-beta-lactamase (NDM): assay validation screen against the NCATS LOPAC Collection (AID 1794843); settings: NDM-1 enzyme, nitrocefin hydrolysis, absorbance 485 nm; series mostly up to 38.4 µM;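 further: nitrocefin turnover by NDM-1 measured as 485 nm absorbance at plateau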
# Summary of the method: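 NDM-1 at 2 nM final in 50 mM HEPES pH 7.0, 1 uM ZnSO4, 0.01% Tween20, preincubated with LOPAC compounds pinned in DMSO; 50 uM nitrocefin (stock) added. Hydrolysis read as absorbance at 485 nm in the plateau phase.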
# [9] = NCATS anti-infectives library activity on the primary C. elegans qHTS viability assay (AID 1745855; calls by dose curve; further: potency means the concentration at half of the fitted maximal effect); settings: C. elegans worm area imaging, day 7; series mostly up to 41.8 µM
# Summary of the method: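 GFP read-out by 488 nm laser cytometry at day 0, 3 and 7, gated on object perimeter, area and peak intensity, scored viability of PE254-GFP-FLuc worms exposed to compound in S medium with bacterial capsules at 21 °C.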
# [10] = biological target: Rap guanine nucleotide exchange factor 3 (Homo sapiens) (UniProt O95398); assay: Confirmatory qHTS for agonist of cAMP-regulated guanine nucleotide exchange factor 3 (EPAC1) (AID 1645881); settings: EPAC1 Rap1B BODIPY-GDP exchange fluorescence; series mostly up to 154 µM;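 further: EPAC1 catalysed release of BODIPY-GDP from Rap1B seen as fluorescence loss; nearly all actives have a fitted effect of over 75% in size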
# [11] = biological target: Rap guanine nucleotide exchange factor 4 (Homo sapiens) (UniProt Q8WZA2); assay: Confirmatory qHTS for agonist of cAMP-regulated guanine nucleotide exchange factor 4 (EPAC2) (AID 1645884); settings: EPAC2 GEF activity, Rap1B-BODIPY-GDP fluorescence; series mostly up to 154 µM;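 further: nucleotide exchange releases bodipy-GDP from Rap1 and this lowers its fluorescence; nearly all actives have a fitted effect of over 65% in size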
# [12] = biological target: Rap guanine nucleotide exchange factor 3 (Homo sapiens) (UniProt O95398); assay: Confirmatory qHTS for antagonist of cAMP-regulated guanine nucleotide exchange factor 3 (EPAC1) (AID 1645880); settings: EPAC1 Rap1B-BODIPY-GDP exchange, fluorescence; series mostly up to 115 µM; further: nearly all actives have a fitted effect of over 55% in size
# Summary of the method: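 Released BODIPY-GDP fluoresces less than Rap1-bound BODIPY-GDP; the signal is followed at 480/540 nm at 5-min intervals over 30 min, after 5 min at room temperature. Reactions contain 100 nM EPAC1, 250 nM RAP1B-BODIPY-GDP and 50 uM GDP; results are normalized to ATA and DMSO.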
# [13] = biological target: Rap guanine nucleotide exchange factor 4 (Homo sapiens) (UniProt Q8WZA2); assay: Confirmatory qHTS for antagonist of cAMP-regulated guanine nucleotide exchange factor 4 (EPAC2) (AID 1645885); settings: EPAC2 Rap1B-BODIPY-GDP exchange fluorescence, biochemical; series mostly up to 114 µM; further: potency means the concentration at half of the fitted maximal effect; nearly all actives have a fitted effect of over 25% in size
# Sequence of Rap guanine nucleotide exchange factor 3 (Homo sapiens) (O95398 whole entry, looked up): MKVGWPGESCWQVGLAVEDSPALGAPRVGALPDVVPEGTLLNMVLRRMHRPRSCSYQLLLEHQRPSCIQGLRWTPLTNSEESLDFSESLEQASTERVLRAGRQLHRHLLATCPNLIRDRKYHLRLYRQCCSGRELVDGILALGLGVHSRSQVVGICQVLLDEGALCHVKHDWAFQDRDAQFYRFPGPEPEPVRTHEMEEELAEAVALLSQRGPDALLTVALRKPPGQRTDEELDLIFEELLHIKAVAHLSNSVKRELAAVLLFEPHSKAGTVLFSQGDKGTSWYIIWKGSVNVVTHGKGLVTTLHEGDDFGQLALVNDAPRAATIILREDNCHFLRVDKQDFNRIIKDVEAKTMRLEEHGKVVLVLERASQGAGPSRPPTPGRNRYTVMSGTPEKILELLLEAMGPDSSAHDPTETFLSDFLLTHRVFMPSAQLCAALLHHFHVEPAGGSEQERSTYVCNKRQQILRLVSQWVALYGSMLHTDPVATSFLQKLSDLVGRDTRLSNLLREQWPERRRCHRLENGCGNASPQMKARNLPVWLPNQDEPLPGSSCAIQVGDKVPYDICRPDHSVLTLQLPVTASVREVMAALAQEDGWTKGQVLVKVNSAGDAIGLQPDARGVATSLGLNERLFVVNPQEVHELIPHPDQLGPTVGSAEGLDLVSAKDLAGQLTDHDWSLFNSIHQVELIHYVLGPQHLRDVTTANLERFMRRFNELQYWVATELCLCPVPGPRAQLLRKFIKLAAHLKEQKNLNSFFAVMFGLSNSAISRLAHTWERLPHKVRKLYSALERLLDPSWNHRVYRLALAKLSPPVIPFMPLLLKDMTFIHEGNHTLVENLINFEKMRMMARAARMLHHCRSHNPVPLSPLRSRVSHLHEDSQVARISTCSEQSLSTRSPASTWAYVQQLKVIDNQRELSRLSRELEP
# Sequence of Nicotinamide N-methyltransferase (Homo sapiens) (P40261 whole entry, looked up): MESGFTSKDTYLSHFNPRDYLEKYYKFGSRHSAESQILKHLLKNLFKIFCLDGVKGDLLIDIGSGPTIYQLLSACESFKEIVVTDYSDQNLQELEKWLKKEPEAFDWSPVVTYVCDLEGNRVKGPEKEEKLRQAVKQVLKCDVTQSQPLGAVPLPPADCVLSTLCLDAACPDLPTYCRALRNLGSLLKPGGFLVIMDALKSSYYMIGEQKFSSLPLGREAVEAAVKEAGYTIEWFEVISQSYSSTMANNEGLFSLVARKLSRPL
# Sequence of Rap guanine nucleotide exchange factor 4 (Homo sapiens) (Q8WZA2 whole entry, looked up): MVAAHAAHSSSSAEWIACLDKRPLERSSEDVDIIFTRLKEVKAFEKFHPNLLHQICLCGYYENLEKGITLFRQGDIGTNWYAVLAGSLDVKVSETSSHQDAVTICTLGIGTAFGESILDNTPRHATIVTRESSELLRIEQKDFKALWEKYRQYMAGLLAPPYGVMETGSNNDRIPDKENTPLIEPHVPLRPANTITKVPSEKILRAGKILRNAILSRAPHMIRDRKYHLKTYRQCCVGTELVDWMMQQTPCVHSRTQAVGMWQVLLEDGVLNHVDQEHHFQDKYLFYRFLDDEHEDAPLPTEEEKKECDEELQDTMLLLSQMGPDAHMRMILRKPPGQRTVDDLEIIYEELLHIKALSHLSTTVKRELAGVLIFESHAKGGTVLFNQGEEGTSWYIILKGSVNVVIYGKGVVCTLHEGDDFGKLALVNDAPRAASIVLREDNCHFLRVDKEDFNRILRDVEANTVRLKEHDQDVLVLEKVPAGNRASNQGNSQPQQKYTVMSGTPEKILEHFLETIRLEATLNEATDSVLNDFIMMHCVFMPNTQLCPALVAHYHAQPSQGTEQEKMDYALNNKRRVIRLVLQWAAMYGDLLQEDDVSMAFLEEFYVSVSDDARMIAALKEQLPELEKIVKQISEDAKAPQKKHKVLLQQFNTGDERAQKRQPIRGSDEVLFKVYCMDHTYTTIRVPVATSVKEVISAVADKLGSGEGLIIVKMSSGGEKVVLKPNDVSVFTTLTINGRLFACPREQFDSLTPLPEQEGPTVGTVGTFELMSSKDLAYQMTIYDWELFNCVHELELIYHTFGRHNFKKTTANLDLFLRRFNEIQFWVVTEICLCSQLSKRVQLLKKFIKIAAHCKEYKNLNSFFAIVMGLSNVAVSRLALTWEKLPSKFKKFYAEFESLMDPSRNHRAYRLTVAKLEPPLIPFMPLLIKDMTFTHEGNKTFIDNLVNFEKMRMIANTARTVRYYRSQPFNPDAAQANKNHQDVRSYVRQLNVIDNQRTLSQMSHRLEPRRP
# Sequence of Phospholipid hydroperoxide glutathione peroxidase GPX4 (Homo sapiens) (P36969 whole entry, looked up): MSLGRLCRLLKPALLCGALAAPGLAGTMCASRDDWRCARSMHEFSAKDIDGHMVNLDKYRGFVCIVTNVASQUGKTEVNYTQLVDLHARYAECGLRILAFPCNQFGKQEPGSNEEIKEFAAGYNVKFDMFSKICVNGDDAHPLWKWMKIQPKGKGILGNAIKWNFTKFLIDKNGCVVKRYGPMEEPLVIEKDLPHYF
# Sequence of Metallo-beta-lactamase type 2 (Klebsiella pneumoniae) (C7C422 whole entry, looked up): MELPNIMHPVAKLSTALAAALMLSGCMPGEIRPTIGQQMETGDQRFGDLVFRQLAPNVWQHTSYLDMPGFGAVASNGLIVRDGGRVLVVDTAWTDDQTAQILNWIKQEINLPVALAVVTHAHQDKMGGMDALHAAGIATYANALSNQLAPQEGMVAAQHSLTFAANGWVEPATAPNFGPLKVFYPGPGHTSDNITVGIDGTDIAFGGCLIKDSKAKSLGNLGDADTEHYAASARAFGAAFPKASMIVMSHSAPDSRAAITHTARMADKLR
# Sequence of Phenylethanolamine N-methyltransferase (Homo sapiens) (P11086 whole entry, looked up): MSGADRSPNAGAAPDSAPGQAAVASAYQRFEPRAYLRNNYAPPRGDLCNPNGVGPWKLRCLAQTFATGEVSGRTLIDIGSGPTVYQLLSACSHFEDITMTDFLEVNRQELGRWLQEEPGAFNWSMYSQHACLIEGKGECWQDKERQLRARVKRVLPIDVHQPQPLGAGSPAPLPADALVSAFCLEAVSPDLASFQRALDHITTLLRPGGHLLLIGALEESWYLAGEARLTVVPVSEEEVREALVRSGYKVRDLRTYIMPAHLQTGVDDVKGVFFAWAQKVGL
# Sequence of Glutathione peroxidase 1 (Homo sapiens) (P07203 whole entry, looked up): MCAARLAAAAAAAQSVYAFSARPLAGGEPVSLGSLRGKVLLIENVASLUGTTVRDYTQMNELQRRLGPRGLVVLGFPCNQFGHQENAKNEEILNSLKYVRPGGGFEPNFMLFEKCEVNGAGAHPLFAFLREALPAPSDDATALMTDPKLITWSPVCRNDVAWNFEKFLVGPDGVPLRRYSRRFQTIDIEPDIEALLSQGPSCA
# Sequence of Catechol O-methyltransferase (Homo sapiens) (P21964 whole entry, looked up): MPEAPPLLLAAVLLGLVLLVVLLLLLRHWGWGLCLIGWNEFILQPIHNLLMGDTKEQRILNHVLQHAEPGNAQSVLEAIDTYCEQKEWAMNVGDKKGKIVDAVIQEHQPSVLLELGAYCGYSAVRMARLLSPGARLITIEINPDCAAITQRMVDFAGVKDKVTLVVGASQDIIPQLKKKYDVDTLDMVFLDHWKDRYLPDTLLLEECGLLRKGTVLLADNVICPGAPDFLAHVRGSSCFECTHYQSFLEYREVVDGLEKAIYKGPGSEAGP
smiles,measurement,setting,value
C[C@@](O)(COc1ccc(C#N)cc1)C(=O)Nc1ccc(C#N)c(C(F)(F)F)c1,Potency,[1],inactive
same,Potency,[2],inactive
same,Potency,[3],inactive
N#C[C@@H](O[C@@H]1O[C@H](CO[C@@H]2O[C@H](CO)[C@@H](O)[C@H](O)[C@H]2O)[C@@H](O)[C@H](O)[C@H]1O)c1ccccc1,Potency,[1],inactive
same,Potency,[2],inactive
same,Potency,[3],inactive
CCN1CC2(COC)C3[C@@H](OC)C4C1C3(C1C[C@]3(O)[C@H](OC(=O)c5ccccc5)C1[C@]4(OC(C)=O)[C@@H](O)[C@@H]3OC)[C@H](OC)C[C@H]2O (stereo partly drawn),Potency,[1],inactive
same,Potency,[2],inactive
same,Potency,[3],inactive
CC(C)[C@@H](CN1CC[C@@](C)(c2cccc(O)c2)[C@@H](C)C1)NC(=O)[C@H]1Cc2ccc(O)cc2CN1,Potency,[1],14.5 µM (active)
same,Potency,[2],inactive
same,Potency,[3],inactive
NC(=O)CI,activity,[4],-3.06%
same,"activity change, negative = inhibition",[5],0.112%
same,activity,[6],-21.3%
same,activity,[7],-8.06%
same,Potency,[8],inactive
same,Potency,[2],inactive
same,Potency,[3],inactive
Cn1ncnc1COc1nn2c(-c3c(F)cccc3F)nnc2cc1C1CCC1,Potency,[1],inactive
same,Potency,[3],inactive
CN1[C@H]2C[C@H](OC(=O)[C@H](CO)c3ccccc3)C[C@@H]1[C@@H](O)C2,Potency,[1],inactive
same,Potency,[3],inactive
CCCN1CCc2cc(O)cc3c2[C@H]1Cc1ccc(O)c(O)c1-3,activity,[4],2.74%
same,"activity change, negative = inhibition",[5],-2.35%
same,activity,[6],-21.6%
same,activity,[7],0.0057%
same,Potency,[8],inactive
same,Potency,[2],inactive
same,Potency,[3],inactive
CC(C)(C)c1cc(C=C(C#N)C#N)cc(C(C)(C)C)c1O,activity,[4],-14.8%
same,"activity change, negative = inhibition",[5],-1.85%
same,activity,[6],-20.4%
same,activity,[7],-25.9%
same,Potency,[9],0.29 µM (active)
same,Potency,[8],inactive
same,Potency,[2],inactive
Cc1cn(C[C@H](N)C(=O)O)c(=O)n(Cc2cc(-c3ccccc3)sc2C(=O)O)c1=O,Potency,[1],inactive
same,Potency,[3],inactive
CCCN1CCc2cccc3c2[C@H]1Cc1ccc(O)c(O)c1-3,activity,[4],4.79%
same,"activity change, negative = inhibition",[5],5.72%
same,activity,[6],-3.62%
same,activity,[7],6.46%
same,Potency,[8],inactive
same,Potency,[2],inactive
same,Potency,[3],inactive
CCN1C[C@]2(OC(=O)c3ccccc3NC(C)=O)CC[C@H](OC)[C@@]34[C@@H]2C[C@@H]([C@@H]13)[C@@]1(O)C[C@H](OC)[C@H]2C[C@@H]4[C@]1(O)[C@H]2OC,Potency,[1],inactive
same,Potency,[3],inactive
COc1ccc2[nH]c3c(c2c1)CCNC3,activity,[4],-6.01%
same,"activity change, negative = inhibition",[5],5.37%
same,activity,[6],-13.7%
same,activity,[7],-2.07%
same,Potency,[8],inactive
same,Potency,[2],inactive
same,Potency,[3],inactive
C[C@@H]1[C@@H]2Cc3ccc(O)cc3[C@@]1(C)CCN2CC1CC1,activity,[4],7.89%
same,"activity change, negative = inhibition",[5],6.66%
same,activity,[6],-1.08%
same,activity,[7],4.55%
COc1cc(C)[nH]c(=O)c1CNC(=O)c1c(C)n([C@H](C)C2CCOCC2)c2ccccc12,Potency,[1],inactive
same,Potency,[3],inactive
CC(C)(C)c1cc(O)ccc1O,Potency,[10],inactive
same,Potency,[11],inactive
C/C(=C\c1csc(C)n1)[C@@H]1C[C@@H]2O[C@]2(C)CCC[C@H](C)[C@H](O)[C@@H](C)C(=O)C(C)(C)[C@@H](O)CC(=O)O1,Potency,[1],0.0059 µM (active)
same,Potency,[3],inactive
N#CC(OC1OC(COC2OC(CO)C(O)C(O)C2O)C(O)C(O)C1O)c1ccccc1 (stereo not drawn),Potency,[1],inactive
same,Potency,[3],inactive
COc1cc2c(cc1OC)[C@@]13CCN4CC5=CCO[C@H]6CC(=O)N2[C@H]1[C@H]6[C@H]5C[C@H]43,Potency,[1],inactive
same,Potency,[3],inactive
CCCn1c(C)c(C(=O)c2ccc3ccccc3c2)c2ccccc21,outcome,[12],inactive
same,Potency,[10],inactive
same,Potency,[11],inactive
NCC(O)c1cc(O)c(O)cc1F (stereo not drawn),activity,[4],129%
same,"activity change, negative = inhibition",[5],4.77%
same,activity,[6],-1.34%
same,activity,[7],31.6%
same,Potency,[8],inactive
same,Potency,[2],inactive
CCCN1CC[C@@H]2c3cc(O)ccc3CC[C@@H]21,activity,[4],1.91%
same,"activity change, negative = inhibition",[5],0.453%
same,activity,[6],-3.17%
same,activity,[7],-0.789%
same,Potency,[8],inactive
same,Potency,[2],inactive
same,Potency,[3],inactive
COC1CC(OC2CCC3(C)C(CCC4C3CCC3(C)C(C5=CC(=O)OC5)C(OC(C)=O)CC43O)C2)OC(C)C1OC1OC(CO)C(O)C(O)C1O (stereo not drawn),Potency,[1],1.21 µM (active)
same,Potency,[2],inactive
same,Potency,[3],inactive
O=C1CN=C(c2ccccc2)c2cc(Cl)ccc2N1CC1CC1,outcome,[12],inactive
same,Potency,[10],inactive
same,Potency,[13],55.5 µM (active)
COC(=O)N1CCN(C(=O)Cc2ccc(Cl)c(Cl)c2)[C@@H](CN2CCCC2)C1,Potency,[1],inactive
same,Potency,[3],inactive
